Screening data as filed in PubChem BioAssay.
CASP6 VEID inh: blocks human caspase-6 cleavage activity | P55212 | inhibition, % at 12.5 µM | 350,000 compounds, 0.53% hits | purified caspase-6, Z-VEID-R110 cleavage fluorescence;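 active = mean inhibition across replicates at least about 35%, with every replicate also reaching that limit, limit read from the data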;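 also: 0% = median of neutral control wells and 100% = no fluorescence left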
UBC9 SUMO inh: SUMOylation inhibition. inhibition, % at 35 µM. HTRF SUMOylation assay, SAE1/SAE2 + UBC9, in vitro. 290,000 compounds, 0.36% hits; in the data active = inhibition above about 50%, passing the limit was not always enough
Target sequence (P63279 whole entry, looked up): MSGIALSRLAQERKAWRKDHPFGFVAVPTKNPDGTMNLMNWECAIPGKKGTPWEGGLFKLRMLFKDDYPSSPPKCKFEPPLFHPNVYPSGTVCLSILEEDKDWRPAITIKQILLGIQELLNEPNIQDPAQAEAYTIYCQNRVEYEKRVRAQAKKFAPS
NSD2 HMT inh: blocks human histone methyltransferase NSD2. inhibition, % at 12.5 µM. NSD2 peptide methylation, AlphaScreen, 120 min. 310,000 compounds, 0.54% hits. AID 743445; in the data active = inhibition above about 50%
SIRT5 inh: inhibitors of human sirtuin-5 desuccinylase; Q9NXA8; Purified SirT5, succinyl-peptide AMC, trypsin-coupled fluorescence; inhibition, % at 15 µM; 330,000 compounds, 1.1% hits; AID 652115; in the data active = inhibition above about 15%
Target sequence (Q9NXA8 whole entry, looked up): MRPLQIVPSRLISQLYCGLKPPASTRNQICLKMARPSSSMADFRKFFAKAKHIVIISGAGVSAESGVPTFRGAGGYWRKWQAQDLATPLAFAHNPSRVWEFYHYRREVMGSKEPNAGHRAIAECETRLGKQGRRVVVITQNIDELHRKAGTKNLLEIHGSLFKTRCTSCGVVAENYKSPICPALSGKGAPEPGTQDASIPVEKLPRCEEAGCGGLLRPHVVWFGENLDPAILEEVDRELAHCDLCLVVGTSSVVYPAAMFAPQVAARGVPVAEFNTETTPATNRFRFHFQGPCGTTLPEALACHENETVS
An asterisk follows results filed as active; . = no result given. Rows were chosen to be rich in hits. Some 1.6% of all compounds tested hit in one or more screens of this group.

SMILES | CASP6 VEID inh | UBC9 SUMO inh | NSD2 HMT inh | SIRT5 inh
C[C@H](CO)N1C[C@H](C)[C@H](CN(C)S(=O)(=O)c2ccccc2)OCCCC[C@H](C)Oc2ccc(NS(=O)(=O)c3ccc(Cl)cc3)cc2C1=O | 2.7 | . | . | 15.1*
CCCNC(=O)c1cc2c(c(-c3cccc(-c4cccc(OC)c4)c3)n1)[C@H](CCO)N([S@@](=O)C(C)(C)C)C2 | 6.6 | . | . | 17.8*
CCOc1ccc2nc(N3C(=O)C(O)=C(C(=O)c4ccco4)C3c3ccco3)sc2c1 (configuration not stated) | 36.0* | . | 25.9 | 2.8
COc1ccccc1C#Cc1ccc([C@H]2[C@H](C#N)N(C(=O)C3CCC3)[C@H]2CO)cc1 | 0.2 | . | . | 5.8
O=C1Cc2ccccc2C(=O)N1c1ccc(F)cc1Cl | 44.1* | 13.3 | 14.8 | 0.2
COc1ccc(CN(C)C[C@H]2Oc3ccc(NC(=O)Nc4ccc(C(F)(F)F)cc4)cc3C(=O)N([C@@H](C)CO)C[C@@H]2C)cc1 | 4.4 | . | . | -2.5
COc1ccc(CC(=O)NCC2CCCN(Cc3ccccc3Cl)C2)cc1 (configuration not stated) | -2.8 | -5.1 | -0.6 | 16.5*
c1ccc(-c2cncnc2)cc1 | -0.7 | . | . | 25.1*
Cc1noc(C)c1NC(=O)N(C)C[C@H]1OCCCC[C@@H](C)Oc2ccc(NC(=O)Cc3ccccc3)cc2C(=O)N([C@@H](C)CO)C[C@H]1C | -2.8 | . | . | 0.5
O=C(NC1CCCCC1)C(c1ccccn1)N(C(=O)c1csnn1)C1CCCCC1 (configuration not stated) | -0.7 | -9.1 | -1.0 | 15.4*
O=C(C[C@H]1CC[C@H](NC(=O)c2cccc(F)c2)[C@@H](CO)O1)NCc1ccccc1 | -0.2 | . | . | 3.7
COCC(=O)Nc1ccc2c(c1)[C@H]1C[C@H](CC(=O)N3CCOCC3)O[C@@H](CO)[C@H]1O2 | 3.2 | . | . | 0.3
CC1C/C(=C/c2ccco2)C(=O)/C(=C/c2ccco2)C1 (configuration not stated) | . | 43.1 | . | .
O=C(N[C@@H]1CC[C@H](CCn2cc(C3(O)CCCC3)nn2)O[C@@H]1CO)C1CC1 | -3.1 | . | . | -0.7
Cc1nc2ccc(NC(=O)N3CCCCC3)cc2nc1C | . | 18.9 | 1.0 | .
COc1ccc(S(=O)(=O)Nc2cccc3c2O[C@H](CN(C)S(=O)(=O)c2ccc(OC)cc2)[C@H](C)CN([C@H](C)CO)C3=O)cc1 | -0.6 | . | . | 8.7
COCCNC(=O)C[C@H]1C[C@@H]2c3cc(NC(=O)Nc4ccccc4)ccc3O[C@@H]2[C@@H](CO)O1 | 1.0 | . | . | 5.5
Cc1ccnc(NC(=O)c2cccc(NC(=O)c3ccc(Cl)cc3Cl)c2)c1 | . | . | 3.3 | .
CCCC(=O)Nc1ccc2c(c1)OC[C@H](C)N(Cc1ccccn1)C[C@@H](C)[C@H](OC)CN(C)C2=O | -2.4 | . | . | 0.9
Cc1nc(CSc2nsc(/C=C/N(C)C)c2C#N)cs1 | 26.0 | 11.3 | . | 4.9
COCCCNC(=O)c1ccccc1Oc1ccccc1 | . | -12.9 | 0.9 | .
COc1ccc(S(=O)(=O)Nc2ccc3c(c2)C(=O)N([C@@H](C)CO)C[C@@H](C)[C@H](CN(C)Cc2ccc(-c4ccccc4)cc2)O3)cc1 | 0.5 | . | . | 20.9*
O=C(/C=C/c1cccs1)Nc1ccc([N+](=O)[O-])cc1 | . | 4.5 | 9.2 | .
C[C@@H]1CN([C@@H](C)CO)C(=O)Cc2cc(NC(=O)CCC(F)(F)F)ccc2O[C@H]1CN(C)S(=O)(=O)c1ccc(F)cc1 | 3.5 | . | . | -3.5
COc1ccc(OC)c(S(=O)(=O)NCCc2ccccc2)c1 | -1.9 | -2.2 | 0.3 | 15.3*
SMILES | CASP6 VEID inh | UBC9 SUMO inh | NSD2 HMT inh | SIRT5 inh
COCCNC(=O)c1cc2c(c(-c3cccc(-c4cccc(F)c4)c3)n1)[C@H](CCO)N(S(=O)C(C)(C)C)C2 (some centres not stated) | -1.8 | . | . | 36.2*
O=C(C[C@@H]1CC[C@H]2[C@@H](COC[C@@H](O)CN2C(=O)c2ccc(F)cc2)O1)N1CCOCC1 | 1.4 | . | . | 5.8
C[C@@H]1CCCCO[C@H](CN(C)Cc2ccc(Cl)c(Cl)c2)[C@H](C)CN([C@@H](C)CO)C(=O)c2cc(NS(=O)(=O)c3ccccc3)ccc2O1 | -2.2 | . | . | 16.0*
O=C(O)c1ccc(N2N=C(c3ccccc3)CC2c2ccccc2)cc1 (configuration not stated) | 4.4 | 61.5* | -31.4 | -16.4
C[C@@H]1CN([C@H](C)CO)C(=O)c2cc(NC(=O)Nc3ccccc3)ccc2O[C@H]1CN(C)Cc1ccc(-c2ccccc2)cc1 | -0.3 | . | . | 1.9
COc1ccc(S(=O)(=O)Nc2ccc3c(c2)C(=O)N([C@H](C)CO)C[C@H](C)[C@@H](CN(C)Cc2ccc(Oc4ccccc4)cc2)O3)cc1 | -1.3 | . | . | 21.7*
CNC(=O)C[C@H]1CC[C@@H]2[C@H](COc3ccc(NC(=O)Nc4ccc(F)cc4)cc3C(=O)N2C)O1 | 0.2 | . | . | -3.3
C/C=C/c1ccc([C@@H]2[C@H](CO)N(C(=O)CC)C23CN(CCC(F)(F)F)C3)cc1 | -2.4 | . | . | 0.7
CCC(=O)N1CC(=O)N2[C@H](CO)[C@H](c3ccc(C#CCC(C)C)cc3)[C@@H]2C1 | 0.8 | . | . | 15.7*
CCOC(=O)c1sc(N2C(=O)C(O)=C(C(=O)c3ccco3)C2c2ccco2)nc1C (configuration not stated) | 39.3* | 16.1 | 7.7 | 4.5
COc1ccc(NC(=O)C2=CC=CN3CCS(=O)(=O)N=C23)c(OC)c1 | -0.1 | . | -0.4 | 27.5*
CN1C(=O)c2cc(NC(=O)Cc3cccs3)ccc2OC[C@H]2O[C@@H](CC(=O)NCCc3ccncc3)CC[C@@H]21 | -2.0 | . | . | 5.9
COc1ccc(S(=O)(=O)Nc2ccc3c(c2)C(=O)N([C@H](C)CO)C[C@@H](C)[C@H](CN(C)Cc2ccc(Oc4ccccc4)cc2)O3)cc1 | -3.0 | . | . | 22.4*
O=C(Nc1cccc(-c2ccccc2)c1)N1CCN(C(=O)Nc2cccc(-c3ccccc3)c2)CC1 | 38.7* | 9.5 | 0.7 | -3.0
O=C1CNC[C@H]2[C@@H](c3ccc(C4=CCCC4)cc3)[C@H](CO)N12 | -1.1 | . | . | 21.3*
C[C@@H]1CCCCO[C@H](CN(C)S(=O)(=O)c2ccccc2)[C@H](C)CN([C@H](C)CO)C(=O)c2cc(NS(=O)(=O)c3ccccc3)ccc2O1 | 0.3 | . | . | 10.4
C[C@@H]1CN([C@H](C)CO)C(=O)c2cccc(NC(=O)C3CCOCC3)c2O[C@@H]1CN(C)Cc1ccc(C(=O)Nc2ccccc2N)cc1 | 1.5 | . | . | 16.2*
COc1ccc(S(=O)(=O)Nc2ccc3c(c2)C(=O)N([C@H](C)CO)C[C@@H](C)[C@@H](CN(C)Cc2ccc(Cl)c(Cl)c2)O3)cc1 | 0.4 | . | . | 19.1*
COCC(=O)N1C[C@@H](C)[C@@H](OC)CN(C)C(=O)c2ccc(NC(=O)c3ccc(OC)cc3)cc2OC[C@@H]1C | . | . | . | 0.8
COc1cc(N/N=C/c2ccc(N(C)C)cc2)ncn1 | 1.0 | -5.1 | -4.5 | 2.0
COc1ccc(NC(=O)Nc2ccc3c(c2)C(=O)N([C@H](C)CO)C[C@@H](C)[C@@H](CN(C)Cc2ccc(C(F)(F)F)cc2)O3)cc1 | -1.0 | . | . | 20.7*
O=C(C[C@@H]1CC[C@@H](NC(=O)C2CCOCC2)[C@H](CO)O1)Nc1ccccc1 | 2.2 | . | . | 1.2
COc1ccc(C(=O)C(C)OC(=O)c2nc3nccc(C)n3n2)cc1 (configuration not stated) | 91.2* | . | -1.0 | 8.6
C[C@@H]1CN([C@@H](C)CO)C(=O)c2cccc(NC(=O)Nc3ccccc3)c2O[C@H]1CN(C)Cc1ccc(Oc2ccccc2)cc1 | -1.9 | . | . | 7.9
CCCNC(=O)C1(C)CCCN(C(=O)C2(c3ccc(Cl)cc3)CCCC2)C1 (configuration not stated) | 3.8 | . | -1.4 | 29.9*
COc1ccc(S(=O)(=O)N(C)C[C@H]2Oc3cc(C#CC4CC4)ccc3S(=O)(=O)N([C@@H](C)CO)C[C@H]2C)cc1 | -0.1 | . | . | 22.0*
